Experimental data as given in PubChem BioAssay (EPA / NIEHS).
Values joined by “and” are separate entries in the source; they are usually repeats but may differ in a detail not shown here. Equal entries are not always repeated. Some structures have more than one record in an assay (separate samples or runs), and their calls can disagree. Active and inactive are the calls of the source. The calls were made as follows: active = hit-call score of the fitted dose curve at least 0.9, where 1 is the maximum; inconclusive = response in the unintended direction; inactive = score below 0.9.

System: Thyroperoxidase (TPO), gene 54314
Assay: CCTE_Simmons_AUR_rTPO: CCTE's Amplex UltraRed Assay for Thyroperoxidase (TPO) Inhibition, Simmons Lab (AID 2283662);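 as to AC50: potency for loss of signal meaning inhibition of peroxidase activity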
Description: CCTE_Simmons_AUR_rTPO is a biochemical, single-readout assay that uses microsomes from rat thyroid gland in a tissue-based cell-free assay. Measurements were taken 0.5 hour after chemical dosing in a 384-well plate.CCTE_Simmons_AUR_rTPO is the assay component measured from the CCTE_Simmons_AUR_rTPO assay. It is designed to make measurements of thyroperoxidase (TPO) activity as detected with fluorescence intensity signals using the Amplex UltraRed technology as a form of enzyme activity reporter.Data from the assay component CCTE_Simmons_AUR_rTPO was analyzed at the endpoint, CCTE_Simmons_AUR_rTPO, in the positive analysis fitting direction relative to DMSO as the negative control and baseline of activity. Using a type of enzyme reporter, the Amplex UltraRed assay, loss-of-signal activity can be used to understand decreased peroxidase activity in the presence of excess […]. To generalize the intended target to other relatable targets, this assay endpoint is annotated to the oxidoreductase intended target family, where the subfamily is peroxidase.
As described previously (Paul et al., 2014), the AUR substrate was repurposed to detect peroxidase (ie, TPO) activity in the presence of excess H2O2 for the AUR-TPO assay. The reaction profile for the 384-well format AUR-TPO assay is scaled to an 80 ul assay volume containing 25 uM AUR, 300 uM H2O2, and 5 ug microsomal protein in 200 mM phosphate buffer. The assay concentration of thyroid microsomal protein was approximately […]. First, rat microsomes containing TPO and diluent 200mM potassium phosphate buffer were added to opaque, black 384-well plates (Greiner, BioExpress; Kaysville, Utah) using an automated liquid handler (BioTek MicroFlo; Winooski, Vermont) with a plastic 5 ul tubing cassette. Similarly, AUR was added next by automated liquid handling. Test compounds were administered using a HDRT as described earlier to achieve a 0.5% final DMSO concentration. Finally, H2O2 (300 uM, final concentration) was then added by the BioTek MicroFlo to initiate the reaction. Microplates were incubated at 37C in the dark for 30min. Plates were then shaken on a fluorescence plate reader (FLUOStar Optima, BMG LabTech; GmbH, Germany), and endpoint fluorescence (top read) was measured using 10 flashes per well at 544/590nm excitation/emission. Three biological replicates of technical singles were run for every chemical concentration tested. A titrated range of MMI served as a positive control for TPO inhibition on each plate of the AUR-TPO screening campaign. Test chemicals were administered as a titrated series of 8 concentrations from 5 nM up to 87.5 uM [final] for 30 minutes prior to single endpoint detection. Dimethylsulfoxide [DMSO] was used as the vehicle control. Methimazole [MMI] was used as the positive control and was administered as a titrated series of 8 concentrations from 1 nM up to 271 uM [final].

| Compound | AC50 | outcome |
| --- | --- | --- |
| CC/C(=C(\c1ccccc1)c1ccc(OCCN(C)C)cc1)c1ccccc1 | 24.2 µM (active) | inactive |
| O=c1cc(-c2ccc(O)cc2)oc2cc(O)cc(O)c12 | 4.81 µM (active) | – |
| CN(C)C(=O)Nc1ccccc1 | 43.8 µM (active) | – |
| CCCCCCCCCCCCOCCOS(=O)(=O)O | 50.8 µM (active) | – |
| O=c1cc[nH]cc1 | – | inactive |
| COc1ccccc1O | 21.7 µM (active) | – |
| CCCCCCCCCCCCS | 7.49 µM (active) | – |
| CC(=O)Nc1cc(S(=O)(=O)O)cc2cc(S(=O)(=O)O)c(N=Nc3ccccc3)c(O)c12 | 40.8 µM (active) | – |
| [O-]/[N+](=N\O)c1ccccc1 | – | inactive |
| Cc1cccc(O)c1 | 19.6 µM (active) | – |
| CC(C)(C)c1cccc(O)c1 | 18.9 µM (active) | – |
| CC1=CCC(=C(C)C)CC1 | – | inactive |
| c1ccc2scnc2c1 | 56 µM (active) and 16.7 µM (active) | – |
| NC(N)=S | 19.1 µM (active) and 12.3 µM (active) | – |
| CCCc1ccc(O)cc1 | – | inactive |
| CC(=O)OC/C=C(C)/C=C/C=C(C)/C=C/C1=C(C)CCCC1(C)C | 50.9 µM (active) | – |
| CCCCC/C=C\C=C\C(=O)OCC | 38.6 µM (active) | – |
| O=C(O)CS | – | inactive |
| CN1CCc2cccc3c2[C@H]1Cc1ccc(O)c(O)c1-3 | 0.522 µM (active) | – |
| C#C[C@]1(O)CC[C@H]2[C@@H]3CCc4cc(O)ccc4[C@H]3CC[C@@]21C | 9.38 µM (active) | – |
| O=C(O)C1=NN(c2ccc(S(=O)(=O)O)cc2)C(=O)C1 | 36.4 µM (active) | – |
| CCc1cccc(O)c1 | 16.6 µM (active) | – |
| CCC(C)(C)C1CCC(=O)CC1 | 39.3 µM (active) | – |
| O=C(c1ccc(OCCN2CCCCC2)cc1)c1c(-c2ccc(O)cc2)sc2cc(O)ccc12 | – | inactive |
| CCCCCCCCOC(=O)c1ccc(O)cc1 | 52.8 µM (active) | – |
| C[C@]12CC[C@@H]3c4ccc(O)cc4CC[C@H]3[C@@H]1CC[C@@H]2O | 4.86 µM (active) | – |
| O=Cc1ccccc1O | – | inactive |
| CCCc1ccc(N)cc1 | 0.0301 µM (active) | – |
| CCCCCCOc1ccc(O)cc1 | 8.69 µM (active) | – |
| O=C1OC2(c3ccc(O)cc3Oc3cc(O)ccc32)c2ccccc21 | 10.2 µM (active) | – |
